Measured values as given in ChEMBL document CHEMBL3988442, “University of Dundee, Small-Polar-MMV Screening Library” (2021).
For some assays here: Entries with a potency or affinity are not part of this list.

Key:
Parameters in all cases: scale not given: direction of the effect not stated beside the values
[1] = biological target: Protein translocase subunit SecA (Escherichia coli (strain K12)) (UniProt P10408); test: Assay to Identify E. coli SecA ATPase Inhibitors; type: functional; conditions: 30 µM
[2] = biological target: T1, Ubiquitin-activating enzyme e1, putative (Leishmania donovani (strain BPK282A1)) (UniProt E9BSI1); test: Leishmania donovani Ubiquitin Activating Enzyme (LdE1); type: functional; conditions: 30 µM
T1 sequence (whole entry): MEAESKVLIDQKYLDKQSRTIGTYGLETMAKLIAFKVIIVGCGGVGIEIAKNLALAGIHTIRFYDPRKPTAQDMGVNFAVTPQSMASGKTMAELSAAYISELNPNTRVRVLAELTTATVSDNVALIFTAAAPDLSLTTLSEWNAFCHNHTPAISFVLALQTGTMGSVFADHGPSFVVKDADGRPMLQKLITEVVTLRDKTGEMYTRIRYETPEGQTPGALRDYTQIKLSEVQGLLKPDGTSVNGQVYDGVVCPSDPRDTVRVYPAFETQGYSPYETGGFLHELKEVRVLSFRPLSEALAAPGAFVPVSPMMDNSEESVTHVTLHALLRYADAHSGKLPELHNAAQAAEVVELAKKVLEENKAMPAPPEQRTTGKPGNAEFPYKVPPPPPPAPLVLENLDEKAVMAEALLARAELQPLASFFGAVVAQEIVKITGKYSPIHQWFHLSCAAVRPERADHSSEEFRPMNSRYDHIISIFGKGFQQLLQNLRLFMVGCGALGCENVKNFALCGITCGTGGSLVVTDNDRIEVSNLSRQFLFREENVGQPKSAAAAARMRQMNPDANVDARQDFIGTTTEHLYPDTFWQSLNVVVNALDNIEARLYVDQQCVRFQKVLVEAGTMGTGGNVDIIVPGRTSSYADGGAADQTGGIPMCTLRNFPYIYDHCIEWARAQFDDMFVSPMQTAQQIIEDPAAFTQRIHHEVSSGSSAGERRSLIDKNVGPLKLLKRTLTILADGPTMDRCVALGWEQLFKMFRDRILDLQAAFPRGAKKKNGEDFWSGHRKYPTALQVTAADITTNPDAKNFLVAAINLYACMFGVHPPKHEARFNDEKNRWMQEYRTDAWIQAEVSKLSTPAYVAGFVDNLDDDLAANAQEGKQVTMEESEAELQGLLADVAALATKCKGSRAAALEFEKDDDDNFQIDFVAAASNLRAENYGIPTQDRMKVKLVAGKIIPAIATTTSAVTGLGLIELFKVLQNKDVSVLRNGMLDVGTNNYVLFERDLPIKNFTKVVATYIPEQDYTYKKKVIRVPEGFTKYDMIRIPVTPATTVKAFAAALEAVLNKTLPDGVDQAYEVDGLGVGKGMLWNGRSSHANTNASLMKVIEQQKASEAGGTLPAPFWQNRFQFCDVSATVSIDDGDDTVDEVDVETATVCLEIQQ

[3] = biological target: AMP-activated protein kinase, AMPK (Homo sapiens) (UniProt P54646+O43741+P54619+Q9UGJ0+Q9Y478+Q13131+Q9UGI9); test: AMP-dependent Kinase enzyme assay. An in vitro enzyme assay that detects ADP turnover that is directly proportional to AMPK activity. This uses naive AMPK that is activated during the assay with MK-8722; type: functional; conditions: 30 µM
[4] = biological target: Sialic acid-binding Ig-like lectin 9 (Homo sapiens) (UniProt Q9Y336); test: Hs-Siglec9 ALPHAscreen SOP 20170721; conditions: 10 µM
Trypanosoma cruzi = test: Trypanosoma cruzi phosphomannomutase and mannose-1-phosphate guanylyltransferase assay; type: functional; conditions: 10 µM
[5] = biological target: T2, Arginase-2, mitochondrial (Homo sapiens) (UniProt P78540); test: in vitro enzyme assay to detect the production of urea directly proportional to the activity of Arginase II; type: functional; conditions: 33.3 µM; also: in the data most compounds retested in dose-response had high values
T2 sequence (whole entry): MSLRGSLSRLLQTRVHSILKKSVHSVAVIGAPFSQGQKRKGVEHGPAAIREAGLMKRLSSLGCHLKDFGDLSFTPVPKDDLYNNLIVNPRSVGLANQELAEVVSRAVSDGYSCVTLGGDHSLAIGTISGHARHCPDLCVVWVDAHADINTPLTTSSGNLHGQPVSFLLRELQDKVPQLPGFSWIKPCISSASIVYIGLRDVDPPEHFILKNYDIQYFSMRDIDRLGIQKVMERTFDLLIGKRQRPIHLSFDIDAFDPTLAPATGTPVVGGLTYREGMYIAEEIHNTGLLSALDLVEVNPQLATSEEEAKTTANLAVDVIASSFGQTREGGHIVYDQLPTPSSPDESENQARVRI

[6] = biological target: T3, Proteasome subunit beta (Trypanosoma cruzi) (UniProt O96673); test: Trypanosoma cruzi proteasome chymotrypsin-like activity (TcProtChymo) assay.; also: in the data most compounds retested in dose-response had high values; type: functional; conditions: 9.37 µM
T3 sequence (whole entry): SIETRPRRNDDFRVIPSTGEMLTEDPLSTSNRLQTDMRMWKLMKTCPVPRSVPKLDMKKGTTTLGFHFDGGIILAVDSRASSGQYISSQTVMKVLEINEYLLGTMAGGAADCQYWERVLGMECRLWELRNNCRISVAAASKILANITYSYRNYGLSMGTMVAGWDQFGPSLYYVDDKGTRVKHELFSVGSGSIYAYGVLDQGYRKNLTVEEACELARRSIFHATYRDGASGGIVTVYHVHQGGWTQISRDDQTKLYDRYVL

Homo sapiens = species: Homo sapiens; test: To identify inhibition of the IFN signalling (Jak-Stat) pathway via expression of an eGFP reporter gene under the control of an IFN-stimulated response element (ISRE) containing MxA promoter.; type: functional; conditions: 30 µM
[7] = biological target: T4, Tyrosyl-tRNA synthetase, putative (Trypanosoma cruzi (strain CL Brener)) (UniProt Q4DSP6); test: Trypanosoma cruzi tyrosyl tRNA synthetase (TcYRS) _High Tyrosine SOP; type: functional; conditions: 30 µM; also: in the data most compounds retested in dose-response had high values
T4 sequence (whole entry): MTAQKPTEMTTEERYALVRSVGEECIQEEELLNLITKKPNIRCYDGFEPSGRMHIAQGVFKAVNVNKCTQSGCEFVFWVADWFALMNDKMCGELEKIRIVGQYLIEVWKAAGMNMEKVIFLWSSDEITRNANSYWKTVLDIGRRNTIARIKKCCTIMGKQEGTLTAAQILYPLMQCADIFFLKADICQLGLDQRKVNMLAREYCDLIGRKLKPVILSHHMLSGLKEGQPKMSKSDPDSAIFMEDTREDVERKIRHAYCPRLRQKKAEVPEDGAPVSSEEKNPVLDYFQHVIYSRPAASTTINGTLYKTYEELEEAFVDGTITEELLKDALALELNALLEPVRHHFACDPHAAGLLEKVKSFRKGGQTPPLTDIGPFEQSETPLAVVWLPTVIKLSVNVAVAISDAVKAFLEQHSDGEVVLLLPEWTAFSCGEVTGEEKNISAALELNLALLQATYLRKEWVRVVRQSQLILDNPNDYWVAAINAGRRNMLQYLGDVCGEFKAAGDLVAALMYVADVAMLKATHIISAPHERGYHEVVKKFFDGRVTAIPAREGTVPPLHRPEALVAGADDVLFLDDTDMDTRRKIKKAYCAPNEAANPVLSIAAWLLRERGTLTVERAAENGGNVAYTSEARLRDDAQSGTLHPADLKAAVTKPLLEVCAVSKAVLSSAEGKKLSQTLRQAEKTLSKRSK

[8] = biological target: T4, Tyrosyl-tRNA synthetase, putative (Trypanosoma cruzi (strain CL Brener)); test: Trypanosoma cruzi tyrosyl tRNA synthetase (TcYRS) SOP; type: functional; conditions: 30 µM
[9] = biological target: Chromo domain-containing protein 1 (Saccharomyces cerevisiae (strain ATCC 204508 / S288c) (Baker's yeast)) (UniProt P32657); test: ScCHD-1 Enzyme Inhibition Assay; type: functional; conditions: 30 µM; also: in the data most compounds retested in dose-response had high values
Chain of Chromo domain-containing protein 1 (Saccharomyces cerevisiae (strain ATCC 204508 / S288c) (Baker's yeast)) (P32657 whole entry, the tested form may be a part): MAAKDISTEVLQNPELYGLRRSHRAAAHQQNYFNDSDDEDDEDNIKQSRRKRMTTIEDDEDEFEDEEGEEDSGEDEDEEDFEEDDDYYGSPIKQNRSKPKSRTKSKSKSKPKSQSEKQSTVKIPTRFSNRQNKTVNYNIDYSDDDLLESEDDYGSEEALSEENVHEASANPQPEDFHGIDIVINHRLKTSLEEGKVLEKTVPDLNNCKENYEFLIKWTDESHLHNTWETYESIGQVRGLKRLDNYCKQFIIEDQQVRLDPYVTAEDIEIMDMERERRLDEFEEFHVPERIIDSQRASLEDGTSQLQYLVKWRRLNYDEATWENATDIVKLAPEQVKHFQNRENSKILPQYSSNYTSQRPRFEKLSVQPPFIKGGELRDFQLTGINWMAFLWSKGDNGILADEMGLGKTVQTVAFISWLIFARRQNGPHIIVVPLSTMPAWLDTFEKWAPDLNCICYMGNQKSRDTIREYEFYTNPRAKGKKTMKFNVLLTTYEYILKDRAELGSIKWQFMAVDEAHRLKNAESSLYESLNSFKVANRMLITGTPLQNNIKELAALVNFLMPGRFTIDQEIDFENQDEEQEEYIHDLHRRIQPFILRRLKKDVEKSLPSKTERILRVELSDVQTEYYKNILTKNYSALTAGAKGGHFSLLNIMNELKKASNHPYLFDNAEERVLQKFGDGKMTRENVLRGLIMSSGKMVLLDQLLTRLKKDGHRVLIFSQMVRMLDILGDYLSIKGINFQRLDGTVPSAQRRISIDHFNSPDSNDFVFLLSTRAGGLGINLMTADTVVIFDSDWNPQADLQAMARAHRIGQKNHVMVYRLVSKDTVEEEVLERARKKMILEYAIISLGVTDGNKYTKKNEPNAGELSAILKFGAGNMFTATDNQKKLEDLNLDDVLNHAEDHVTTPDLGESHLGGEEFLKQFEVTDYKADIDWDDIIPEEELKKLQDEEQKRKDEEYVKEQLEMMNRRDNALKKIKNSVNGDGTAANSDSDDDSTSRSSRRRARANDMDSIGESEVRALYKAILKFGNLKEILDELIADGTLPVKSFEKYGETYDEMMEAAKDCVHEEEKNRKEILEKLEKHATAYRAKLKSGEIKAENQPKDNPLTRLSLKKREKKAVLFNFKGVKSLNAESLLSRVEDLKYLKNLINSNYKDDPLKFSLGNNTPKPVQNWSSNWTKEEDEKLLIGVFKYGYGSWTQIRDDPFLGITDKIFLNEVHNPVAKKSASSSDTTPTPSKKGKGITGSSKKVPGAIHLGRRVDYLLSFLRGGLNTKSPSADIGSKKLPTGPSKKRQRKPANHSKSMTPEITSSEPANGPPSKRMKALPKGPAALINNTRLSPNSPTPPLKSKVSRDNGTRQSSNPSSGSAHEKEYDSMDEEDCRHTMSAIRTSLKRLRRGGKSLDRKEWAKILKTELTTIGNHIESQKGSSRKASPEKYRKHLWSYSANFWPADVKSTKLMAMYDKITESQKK

Chain of Sialic acid-binding Ig-like lectin 9 (Homo sapiens) (Q9Y336 whole entry): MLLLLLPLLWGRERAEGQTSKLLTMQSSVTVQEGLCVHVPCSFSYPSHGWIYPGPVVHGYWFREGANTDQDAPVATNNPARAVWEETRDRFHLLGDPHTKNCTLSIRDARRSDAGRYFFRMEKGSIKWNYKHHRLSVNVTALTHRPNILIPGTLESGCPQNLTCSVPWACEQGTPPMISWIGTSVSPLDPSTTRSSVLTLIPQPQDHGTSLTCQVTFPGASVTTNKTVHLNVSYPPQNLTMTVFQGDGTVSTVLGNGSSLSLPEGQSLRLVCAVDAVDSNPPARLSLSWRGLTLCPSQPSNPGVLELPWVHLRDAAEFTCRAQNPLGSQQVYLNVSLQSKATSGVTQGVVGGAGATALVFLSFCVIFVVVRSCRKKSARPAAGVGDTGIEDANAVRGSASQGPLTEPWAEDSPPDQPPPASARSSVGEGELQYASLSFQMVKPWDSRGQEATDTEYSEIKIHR
Chain of Protein translocase subunit SecA (Escherichia coli (strain K12)) (P10408 whole entry): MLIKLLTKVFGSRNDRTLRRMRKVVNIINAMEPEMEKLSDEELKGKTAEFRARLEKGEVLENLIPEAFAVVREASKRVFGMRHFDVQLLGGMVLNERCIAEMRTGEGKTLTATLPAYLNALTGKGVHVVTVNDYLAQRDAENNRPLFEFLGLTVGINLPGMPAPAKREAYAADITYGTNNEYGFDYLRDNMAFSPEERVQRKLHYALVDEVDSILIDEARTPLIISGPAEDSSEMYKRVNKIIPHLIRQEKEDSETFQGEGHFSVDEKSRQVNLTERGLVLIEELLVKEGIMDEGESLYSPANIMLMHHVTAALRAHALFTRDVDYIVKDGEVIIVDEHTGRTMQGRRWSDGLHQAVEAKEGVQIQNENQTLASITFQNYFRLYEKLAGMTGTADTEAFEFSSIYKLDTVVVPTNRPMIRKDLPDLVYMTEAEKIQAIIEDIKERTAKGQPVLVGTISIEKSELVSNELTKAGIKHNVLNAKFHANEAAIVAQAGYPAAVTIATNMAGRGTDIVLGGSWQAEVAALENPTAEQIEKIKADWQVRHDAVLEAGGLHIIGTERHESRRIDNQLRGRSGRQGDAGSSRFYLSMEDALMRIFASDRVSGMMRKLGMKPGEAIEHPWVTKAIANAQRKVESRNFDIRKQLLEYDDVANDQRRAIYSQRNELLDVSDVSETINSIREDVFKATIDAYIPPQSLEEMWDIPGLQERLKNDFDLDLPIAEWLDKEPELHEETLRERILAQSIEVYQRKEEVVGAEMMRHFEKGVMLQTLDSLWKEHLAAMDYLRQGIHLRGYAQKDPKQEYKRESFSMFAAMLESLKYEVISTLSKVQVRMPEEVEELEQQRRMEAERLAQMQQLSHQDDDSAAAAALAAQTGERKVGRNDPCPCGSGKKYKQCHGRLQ

SMILES | Percent Effect [1] | Percent Effect [2] | Percent Effect [3] | Percent Effect [4] | Percent Effect (Trypanosoma cruzi) | Percent Effect [5] | Percent Effect [6] | Percent Effect (Homo sapiens) | Percent Effect [7] | Percent Effect [8] | Percent Effect [9]
O=C(CCc1nc2cccnc2[nH]1)Nc1cccnc1 | -3.23% | 22.7% | -1.32% | 1.96% | 3.14% | -2.29% | 14.1% | -1.85% | 2.12% | 20.5% | -7.05%
COc1ccc2nnc(CCCC(=O)NCc3cccn3C)n2n1 | -2.1% | 22.7% | -8.56% | 0.257% | 1.57% | 0.176% | 17.4% | -1.92% | 8.47% | -41% | -12%
CNS(=O)(=O)c1cccc(C(C)NCc2cccc(OC)c2)c1 (configuration not stated) | -3.08% | -5.41% | 4.16% | -2.94% | -4.3% | -0.417% | 4.31% | 11.2% | 0% | -8.54% | -3.26%
CCCc1nc(C)cc(N2CCC3(CCC(=O)N(CCOC)C3)CC2)n1 | -4.76% | 10.8% | -6.4% | -1.18% | -0.489% | -0.744% | 10.9% | -7.21% | 4.3% | 13.6% | -3.56%
CC(Cn1cccn1)NC(=O)NCCc1cnn(C)c1 (configuration not stated) | 1.95% | 2.53% | -9% | -14.8% | -9.91% | 0.38% | 10.7% | 24.5% | 5.42% | 8.86% | -3.48%
O=c1cc(Cn2ccnc2)nc2n1CCCN(Cc1ccsc1)C2 | -4.06% | 4% | 0.478% | 7% | -5.7% | -6.51% | 13.3% | -7.79% | 7.41% | 5.13% | -8.3%
CCc1nc(CN2CCCC(NCc3ncc(C(C)(C)C)o3)C2)no1 (configuration not stated) | -1.05% | 18.2% | 2.6% | -6.25% | 1.27% | 1.05% | 22.6% | -1.65% | 12.4% | 35.3% | -24.7%
CNC(=O)c1cnc(/C=C/c2cc(OC)cc(OC)c2)s1 | -6.6% | -5.41% | -2.31% | 7.75% | -6.25% | 0.417% | 21.4% | 18.1% | 1.98% | -6.1% | -3.49%
CN(Cc1cnn(C)c1)C(=O)NC1CCN(Cc2ccccn2)CC1 | -4.71% | 15.6% | 2.19% | -0.77% | -8.99% | 0.356% | 4.22% | 15.9% | 3.88% | 7.32% | -3.83%
CCC(=O)Nc1ccc(C(C)NC(=O)COCCOC)cc1 (configuration not stated) | 0.243% | 15.8% | -1.87% | -5.07% | 1.46% | -3.55% | 15.1% | 23.5% | 4.25% | 15.6% | -5.61%
Cc1nc(C2CCCN2Cc2nc(C)c(C)o2)no1 (configuration not stated) | -2.9% | 16.2% | -2.94% | -1.49% | -1.95% | 1.29% | 4.49% | -3.4% | 13.9% | 25.6% | -5.47%
Cc1nc(N2CCOCC2)nc2c1CN(C(=O)Cc1ccccn1)CC2 | 1.23% | 0% | 3.27% | 5.25% | 0.688% | 4.14% | 2.66% | -4.9% | 3.23% | -1.24% | 0.916%
CCOc1cc(CN(C)CCOC)ccc1OC(F)F | -7.96% | -2.6% | 2.19% | -0.762% | -9.34% | 1.38% | 10.3% | -3.34% | 0% | -1.24% | 0.485%
CCc1nc(C2CCCN2Cc2nnc(Cc3ccccc3)o2)no1 (configuration not stated) | -3% | 0% | 2.23% | 3.12% | 8.52% | 1.9% | 5.25% | -2.79% | 1.91% | 2.35% | 4.27%
CC(C)Oc1cc(N2C[C@@H](C)O[C@@H](C)C2)nc(N)n1 | -1.28% | 8.11% | -16.9% | -0.905% | 0% | -17.1% | 12.8% | 3.78% | 10.1% | 12.2% | -1.35%
CC(=O)NCC(=O)N1Cc2nccn2CC(CN2CCCC2)C1 (configuration not stated) | -4.42% | 5.41% | 1.1% | -2.08% | -5.77% | 0.955% | 19.6% | 5.21% | 6.49% | 10.3% | -0.00691%
CC(C(=O)Nc1ccc(N2CCCC2)nc1)n1cncn1 (configuration not stated) | -5.02% | 10.8% | -32.5% | 18.1% | 4.62% | -9.62% | 14.2% | 19.2% | 7.39% | 18.5% | -10.4%
CC(C)n1ncc2c1NC(=O)CC21C(=O)Nc2c(Cl)cccc21 (configuration not stated) | -1.42% | -1.33% | 3.7% | 7% | -0.393% | -6.87% | 0.185% | 34% | 1.06% | 2.56% | -2%
Cc1nc2ccccc2nc1CN(C)CC1CCCN1c1cccnn1 (configuration not stated) | -5.25% | 5.2% | 0.00702% | -11.8% | 3.23% | 1.47% | 5.58% | 21.9% | 10.5% | 2.35% | -19.8%
Cc1nc(C)c2c(n1)CCN(C(=O)CC1CC1)CC2 | 3.82% | 10.8% | 4.71% | -10.8% | -5.57% | 2.87% | 21.2% | 10.2% | 3.24% | 12.8% | -3.91%
CCS(=O)(=O)N1CCC2(CC(=O)N(c3cccc(C)c3)C2)C1 (configuration not stated) | -2.42% | 8% | -0.745% | 0.841% | 1.54% | -48.9% | 8.21% | -25.8% | 8.33% | 27.5% | -6.79%
COc1cccc(CN(C)C(=O)Nc2ccc3c(c2)OCCO3)c1 | -0.723% | 18.4% | -0.168% | -10.2% | 0.0974% | 2.37% | 26.6% | 22.9% | 1.06% | 10.4% | -8.52%
